Hits are enriched below; roughly 11% of the tested compounds scored in any of these assays.
ALOX15 inhib: qHTS Assay for Inhibitors of 15-hLO (15-human lipoxygenase). Polyunsaturated fatty acid lipoxygenase ALOX15 (Homo sapiens), P16050. purified 15hLO-1, xylenol orange hydroperoxide absorbance. Potency, µM (highest dose often 57.1 µM), inactives show top-dose activity change, negative = inhibition, actives largely listed as inhibitors. 74,000 tested, 1.4% active. AID 887, 2007; further: nearly all actives have a fitted effect of over 55% in size
Target sequence (P16050 whole entry, looked up): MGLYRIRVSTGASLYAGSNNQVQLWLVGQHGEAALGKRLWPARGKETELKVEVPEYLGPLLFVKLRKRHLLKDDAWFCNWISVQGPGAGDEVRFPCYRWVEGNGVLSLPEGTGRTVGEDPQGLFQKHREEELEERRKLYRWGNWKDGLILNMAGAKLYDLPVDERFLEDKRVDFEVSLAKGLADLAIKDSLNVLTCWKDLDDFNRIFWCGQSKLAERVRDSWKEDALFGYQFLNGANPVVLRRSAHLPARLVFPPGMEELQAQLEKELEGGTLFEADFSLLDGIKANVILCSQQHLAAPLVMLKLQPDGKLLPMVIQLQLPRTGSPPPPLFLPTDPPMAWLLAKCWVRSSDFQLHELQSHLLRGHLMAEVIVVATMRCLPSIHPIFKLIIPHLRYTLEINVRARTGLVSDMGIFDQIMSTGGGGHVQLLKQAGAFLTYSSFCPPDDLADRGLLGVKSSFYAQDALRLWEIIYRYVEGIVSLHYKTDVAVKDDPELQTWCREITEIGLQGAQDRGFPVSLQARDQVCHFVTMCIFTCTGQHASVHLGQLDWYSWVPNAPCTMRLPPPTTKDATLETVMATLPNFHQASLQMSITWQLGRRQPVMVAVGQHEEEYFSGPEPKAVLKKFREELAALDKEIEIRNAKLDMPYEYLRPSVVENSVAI
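Purified human 15hLO-1 (40 nM) in 25 mM Hepes pH 7.5, 0.01% Triton X-100, preincubated 15 min RT with compound, then 50 uM arachidonic acid for 6 min. Hydroperoxide read by ferrous/xylenol orange, 30 min; 573/405 nm absorbance ratio gave progress.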
HSD17B inhib: qHTS Assay for Inhibitors of HSD17B4, hydroxysteroid (17-beta) dehydrogenase 4 | 3-hydroxyacyl-CoA dehydrogenase type-2 (Homo sapiens), Q99714 | recombinant HSD17B10, NADH fluorescence kinetic | Potency, µM (series often up to 57.1 µM), for the others: at the highest dose activity change, negative = inhibition, most hits filed as inhibitors | 75,000 tested, 7.6% active;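 further: the protocol describes HADH2 (HSD17B10) and not the HSD17B4 of the title; nearly all actives have a fitted effect of over 70% in size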
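Enzyme plus compound, 15 min room temperature; substrate mix added (NAD+ 1 mM, beta-hydroxybutyryl-CoA 90 uM final); plates read kinetically for NADH fluorescence. HADH2 was His-tagged, E. coli-derived, 20 nM.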
FLuc inh: qHTS Assay for Inhibitors of Firefly Luciferase; AID 411, 2009; purified firefly luciferase, luminescence, 8 min; Potency, µM (titrated, usually from 57.1 µM), inactives show at the highest dose activity change, negative = inhibition, most hits filed as inhibitors; 72,000 tested, 2.2% active; Luciferin 4-monooxygenase (Photinus pyralis), P08659; further: nearly all actives have a fitted effect of over 40% in size
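qHTS concentration-response profiling: light output of P. pyralis luciferase with luciferin and 10 uM ATP, imidazole buffer pH 7.2. Read by luminescence after 8-min room-temperature incubation.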
ERK AVP inh: qHTS Assay for Inhibitors of the ERK Signaling Pathway using a Homogeneous Screening Assay | HEK293-V1b, vasopressin-stimulated pERK AlphaScreen | Potency, µM (highest dose often 57.5 µM), inactives show at the top dose activity, negative = inhibition, actives largely listed as inhibitors | 72,000 tested, 0.99% active; further: nearly all actives have a fitted effect of over 55% in size
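V1b-HEK293 cells; cpd 30 min 37C; 25 nM vasopressin 5 min; lyse 10 min; AlphaScreen beads 5 hr RT. Normalized to DMSO basal and 25 nM vasopressin; AC50 by Hill fit.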
PK Bst: Pyruvate Kinase; Potency, µM; purified pyruvate kinase, luminescence ATP production; ribose 5-phosphate activator present at AC10; 51,000 tested, 1.2% active; in the data active means potency below about 11 µM; inconclusive means mostly about 12 µM to 25 µM;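 the screen sought inhibitors and activators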;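 further: scaled between full activation by ribose 5 phosphate and full inhibition by luteolin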
HADH2 inhib: qHTS Assay for Inhibitors of HADH2 (Hydroxyacyl-Coenzyme A Dehydrogenase, Type II) | 3-hydroxyacyl-CoA dehydrogenase type-2 (Homo sapiens), Q99714 | Potency, µM (top dose mostly 57.1 µM), without a hit: at the highest dose activity change, negative = inhibition, usual class: inhibitors | recombinant HADH2, NADH fluorescence, beta-hydroxybutyryl-CoA | 73,000 tested, 3.4% active; further: nearly all actives have a fitted effect of over 60% in size
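NADH fluorescence (ex 360/em 450 nm) read every 30 s for 4 min; activity taken as last-minus-first time point difference. Enzyme 20 nM, NAD+ 1 mM, beta-hydroxybutyryl-CoA 90 uM, pH 9.0 Tris buffer.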
The depositor's hits bear a star; i = inactive; ? = inconclusive; nt = no result shown; [ ] = another dose, or the depositor's remark. Unless noted, the call rests on the fitted dose curve; in most records, active means well fitted curve in the direction sought with a large enough effect; inconclusive means small, poorly fitted or top-dose-only effect, or another doubt; inactive means no such curve, though single readings can be large; an effect the other way counts as inactive or inconclusive. Unless noted, on the % scale 0 is the no-effect control and ±100 the full control effect; potency means the concentration at half of the fitted maximal effect.

SMILES | ALOX15 inhib | HSD17B inhib | FLuc inh | ERK AVP inh | PK Bst | HADH2 inhib
O=P(O)(O)O[C@@H]1O[C@H](CO)[C@@H](O)[C@H](O)[C@@H]1O | 5%[11.4 µM] | 8%[11.4 µM] | 0%[11.4 µM] | -1%[11.5 µM] | nt | 8%[11.4 µM]
Clc1cccc2c1CN(C1=NCCN1)C2 | -14%[25.6 µM] | -7% | 1% | -3% | nt | -8%
CCC1(CC)Nc2ccccc2C(=O)N1c1ccc(NC(C)=O)cc1 | 9% | 25µM* | -6% | -11% | >57 | 25µM*
COc1cc(/C=C/c2ccccc2)oc(=O)c1 | -17% | -2% | nt | 23% | nt | -6%
CCSC1=C(C#N)C2(CCCCC2)C(C#N)=C(N)N1 | -10% | -4% | 16µM* | ? | i | 5%
CN(c1ccccc1C(=O)Nc1ccc2c(c1)OCO2)S(C)(=O)=O | ? | -14% | -1% | -2% | >57 | -17%
COCCn1c(=O)c(-c2ccc(OC)cc2)nc2cnc(N3CCNCC3)nc21 | -3% | 25µM* | 1%[11.4 µM] | 51% | nt | 20%
O=C(Nc1ccc2nn(-c3ccccc3)nc2c1)c1cccs1 | -7% | 20µM* | -8% | ? | >57 | ?
Cc1csc2ncc(C(=O)Nc3ccc(C(F)(F)F)cc3)c(=O)n12 | 6% | 20µM* | -1% | nt | nt | -5%
CCCCNC(=O)c1cc2c(=O)n3cccc(C)c3nc2n(Cc2ccncc2)c1=N | -3% | 25µM* | 2% | 6% | nt | -2%
CCn1c(SCC(=O)O)nnc1-c1cc2c(C)nn(-c3ccccc3)c2s1 | -2% | ? | 25µM* | -27% | i | -24%
Cc1cc(-n2c(C)cc(C(=O)CN3C(=O)NC4(CCCCCC4)C3=O)c2C)no1 | -28% | 32µM* | 0% | ? | >57 | 12%
COc1ccccc1NC(=O)CCc1c(C)[nH]c(=O)c(C#N)c1C | 3% | -20% | 2% | 7% | >57 | -17%
Cc1cc(-c2ccccc2)c(C#N)c(N)n1 | 5% | 25µM* | 0% | -16% | nt | i
Brc1ccccc1-c1nc(-c2ccccc2)no1 | -2%[11.4 µM] | -3% | 3.2µM* | 38% | nt | -4%[11.4 µM]
CC(C)C[C@@H](CC(=O)N[C@@H](CCCN)CC(=O)N[C@@H]1CCNC[C@H]1C(=O)N[C@H](CC(=O)N[C@@H](CCC(=O)O)CC(=O)O)Cc1c[nH]c2ccccc12)NC(=O)[C@@H]1CNCC[C@H]1N | nt | nt | nt | nt | nt | -10%
COCC(=O)N1CCC2(CCCN(c3cccc(-c4ccccc4)c3)C2)CC1 | -20% | ? | -1%[11.4 µM] | ? | nt | -4%
CC(=O)c1ccc(NS(=O)(=O)Cc2ccccc2)cc1 | 6% | -7% | 4% | 10% | nt | -7%
CN(C)CCCCN1CCc2c(n(C)c3ccccc23)C1=O | -4%[11.4 µM] | 9%[11.4 µM] | 2%[11.4 µM] | -4%[11.5 µM] | nt | -1%[11.4 µM]
CCNc1ncc2nc(-c3ccc(OC)cc3)c(=O)n(C[C@H]3CCCO3)c2n1 | 4% | 3.2µM* | 1%[11.4 µM] | -9% | nt | 12%
Cc1c2c(n3c(nc4ccccc43)c1C#N)N(Cc1cccnc1)CC2 | 11% | 25µM* | 0% | 21% | >57 | 49%
O=C1C=CC2=C3c4cc(O)c(O)cc4C[C@]3(O)COC2=C1 | -24% | 16µM* | nt | -4% | nt | nt
CC(C)NC(=O)N1CCC2(CC1)CCN(S(=O)(=O)c1ccccc1)CC2 | 7% | 1% | 1%[11.4 µM] | 7% | nt | -3%
